This passage reports Potency and outcome results from PubChem BioAssay (NCATS).

Unmarked numbers belong to inactive results. Results filed as inconclusive are left out. Active and inactive are the calls of the source. The call rests on the fitted dose curve; in most records, active means well fitted curve in the direction sought with a large enough effect; inconclusive means small, poorly fitted or top-dose-only effect, or another doubt; inactive means no such curve, though single readings can be large; an effect the other way counts as inactive or inconclusive.

A short description of experiment [1]: Cell Viability - LYMP2-001 (AID 921). Further: series mostly up to about 92 µM; nearly all actives have a fitted effect of over 70% in size. Summed up: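 A lymphoblastoid cell line of human origin was treated with library compounds across a concentration series for 24 hours, and viable cell number was estimated from ATP-driven luciferase light output. Hill modeling gave AC50.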
Experiment [2] in a line: MultiTox-Fluor Cytotoxicity Assay - LYMP1-001 - Dead Cells (AID 946). Summed up: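 In this qHTS, 15 uM tetraoctylammonium bromide defined 100% and DMSO defined basal activity. Lymphoblastoid cells (LYMP1-001, 2500 per well) received compound for 16 hr at 37 C before a fluorogenic dead-cell substrate readout at 485/520 nm.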
Experiment [3] in a line: MultiTox-Fluor Cytotoxicity Assay - LYMP1-001 - Live Cells (AID 947).
A short description of experiment [4]: Cell Viability - LYMP1-002 - Assay at 16 hr (AID 948). Summed up: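 In this qHTS, lymphoblastoid LYMP1-002 cells (human) receive compounds for 16 hr at 37 C. Viability is taken from CellTiter-Glo ATP luminescence, and AC50 derives from standard Hill fits.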
A short description of experiment [5]: MultiTox-Fluor Cytotoxicity Assay - LYMP1-002 - Live Cells (AID 955). Summed up:
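Human lymphoblastoid LYMP1-002 cells, 2500/well in complete medium, rested 5 hr at 37 C, then exposed to compounds for 16 hr at 37 C. Live-cell protease cleavage of GF-AFC read by fluorescence (Ex/Em 405/510) after 60 min at room temperature; AC50 from Hill fits.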

A short description of experiment [6]: MultiTox-Fluor Cytotoxicity Assay - LYMP1-002 - Dead Cells (AID 960). Further: nearly all actives have a fitted effect of over 60% in size. In short, it runs like this:
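Human lymphoblastoid cells (LYMP1-002), 2500/well in complete medium, were exposed to compounds for 16 hr at 37 C. Dead-cell protease activity was read as bis-AAF-R110 fluorescence (Ex/Em 485/520), normalized to DMSO and 15 uM tetraoctylammonium bromide; AC50 from Hill fits.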

Experiment [7] in a line: MultiTox-Fluor Cytotoxicity Assay - LYMP1-003 - Dead Cells (AID 961). Further: nearly all actives have a fitted effect of over 70% in size. In short, it runs like this: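 Acute toxicity is scored as increased dead-cell protease activity in human lymphoblastoid LYMP1-003 cells after 16 h compound exposure in complete culture medium. Activity is normalized to DMSO basal and 15 uM tetraoctylammonium bromide as full response.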
Experiment [8] is described as follows: MultiTox-Fluor Cytotoxicity Assay - LYMP1-003 - Live Cells (AID 962).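 Further: cytotoxic hits lower the live-cell protease signal.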 Summed up: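 LYMP1-003 human lymphoblastoid cells (2500/well) in complete medium were preincubated 5 hr at 37 C, then exposed to compounds for 16 hr at 37 C. Live-cell protease cleavage of GF-AFC read by fluorescence (Ex/Em 405/510); AC50 from Hill fits.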
Experiment [9] can be described thus: Cell Viability - LYMP1-003 - Assay at 24 hr (AID 963). In short, it runs like this: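 Human lymphoblastoid LYMP1-003 cells (2500/well) were rested 5 hr at 37 C, then exposed to compounds in complete medium for 24 hr at 37 C. Cellular ATP was quantified by CellTiter-Glo luminescence, and AC50 values came from Hill fits of concentration-response data.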
The nature of experiment [10]: Cell Viability - LYMP1-003 - Assay at 40 hr (AID 964). Further: series mostly up to about 92 µM; nearly all actives have a fitted effect of over 60% in size. In short, it runs like this: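 Human lymphoblastoid LYMP1-003 cells, 2500/well in complete medium, rested 5 hr at 37 C, then exposed to compounds for 40 hr at 37 C. Viability read as intracellular ATP by CellTiter-Glo luminescence; AC50 from Hill fits of concentration-response data.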
Experiment [11] can be described thus: Cell Viability - LYMP2-004 (AID 966). Further: nearly all actives have a fitted effect of over 65% in size. Summed up:
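Human lymphoblastoid cells (2500/well) in complete medium were treated with compounds for 24 hr at 37 C, then intracellular ATP was measured by CellTiter-Glo luminescence. AC50 values came from Hill-equation fits of concentration-response data.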

Experiment [12] is described as follows: Cell Viability - LYMP2-005 (AID 967). Further: series mostly up to about 92 µM. Summed up: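 Luciferase-based ATP quantitation served as the viability measure in human lymphoblastoid LYMP2-005 cells exposed to test compounds for 24 h at 37 C in complete culture medium. Potency (AC50) was obtained by fitting concentration-response curves with the Hill equation.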
Experiment [13] is described as follows: Cell Viability - LYMP2-009 (AID 968). Further: series mostly up to about 92 µM; nearly all actives have a fitted effect of over 55% in size.
A short description of experiment [14]: Cell Viability - LYMP2-011 (AID 969). Further: nearly all actives have a fitted effect of over 60% in size. In short, it runs like this:
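Human lymphoblastoid cells (2500/well) were plated in complete medium, preincubated 5 hr at 37 C, then exposed to compounds for 24 hr at 37 C. Intracellular ATP was read by CellTiter-Glo luminescence, and AC50 came from Hill-equation concentration-response fits.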

The nature of experiment [15]: Confirmation and Secondary Assay for Modulators of Hemoglobin Beta Chain Splicing at IVS2 705 locus (AID 930).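 Further: GFP fluorescence per well restored by corrected splicing of the IVS2-705 intron in EGFP.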 Further: potency means the concentration at half of the fitted maximal effect. In short, it runs like this: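 Splice-correction reporter: EGFP cDNA split by beta-globin intron 2 bearing the 705 mutation, stably in HeLa. Compound incubation 2 days, 37C; fluorescent objects 5-250 µm summed per well.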

Regarding `CC1=CCC2CC1C2(C)C` (stereo unspecified), the Potency result in [1], in experiment [2], in experiment [4], in experiment [5], in [6] and in [7] was “inactive” each time. The Potency entry in experiment [9], in experiment [10], in experiment [11], in [12], in experiment [13] and in experiment [14] was “inactive” throughout. For the same molecule, the call in [3] and in [8] was inactive.
As to `OCl`, the Potency entry in experiment [1], in experiment [2], in [4], in experiment [5], in [6] and in experiment [7] was “inactive” each time. Moreover, the Potency result in [9], in experiment [10], in experiment [11], in experiment [12], in experiment [13] and in experiment [14] was “inactive” each time. The molecule was called inactive in [3] and in experiment [8].
Turning to `OC[C@H]1O[C@@H]2O[C@H]3[C@H](O)[C@@H](O)[C@@H](O[C@H]4[C@H](O)[C@@H](O)[C@@H](O[C@H]5[C@H](O)[C@@H](O)[C@@H](O[C@H]6[C@H](O)[C@@H](O)[C@@H](O[C@H]7[C@H](O)[C@@H](O)[C@@H](O[C@H]1[C@H](O)[C@H]2O)O[C@@H]7CO)O[C@@H]6CO)O[C@@H]5CO)O[C@@H]4CO)O[C@@H]3CO`, the Potency result in [1], in [2], in [4], in experiment [5], in experiment [6] and in experiment [7] was “inactive” in each case. Besides, the Potency entry in experiment [9], in [10], in [11], in experiment [12], in experiment [13] and in experiment [14] was “inactive” throughout. Also, the call in experiment [3] and in experiment [8] was inactive.
On to `Nc1ccc(N=Nc2ccccc2)c(N)n1`, for which the Potency result in experiment [1], in [2], in experiment [4], in [5], in experiment [6] and in experiment [7] was “inactive” each time. Also, the Potency result in experiment [9], in experiment [10], in experiment [11], in experiment [12], in experiment [13] and in experiment [14] was “inactive” throughout. Besides, the Potency in experiment [15] is 20 µM (active). For the same molecule, the molecule was classed as inactive in experiment [3] and in experiment [8].
Regarding `Nc1nccs1`, the Potency entry in experiment [1], in [15], in experiment [2], in experiment [4], in experiment [5] and in [6] was “inactive” each time. Further, the Potency result in experiment [7], in experiment [9], in experiment [10], in [11], in experiment [12] and in [13] was “inactive” throughout. Also, the Potency result in experiment [14] is “inactive”. Moreover, the molecule was classed as inactive in experiment [3] and in experiment [8].
On to `NC(N)=O`, for which the Potency entry in experiment [1], in experiment [15], in [2], in [4], in experiment [5] and in experiment [6] was “inactive” throughout. Further, the Potency result in experiment [7], in experiment [9], in experiment [10], in experiment [11], in experiment [12] and in [13] was “inactive” throughout. Also, the Potency entry in [14] was “inactive”. Further, the molecule was classed as inactive in experiment [3] and in experiment [8].
On to `ClC(Cl)Cl`, for which the Potency result in [1], in [2], in [4], in experiment [5], in experiment [6] and in experiment [7] was “inactive” throughout. Moreover, the Potency result in experiment [9], in [10], in [11], in experiment [12], in experiment [13] and in experiment [14] was “inactive” throughout. In addition, the molecule was classed as inactive in experiment [3] and in [8].
For the molecule `CC(C)O`, the Potency entry in [1], in [2], in experiment [4], in experiment [5], in [6] and in [7] was “inactive” throughout. The Potency result in experiment [9], in [10], in experiment [11], in [12], in [13] and in [14] was “inactive” each time. Moreover, the call in experiment [3] and in experiment [8] was inactive.
With `COC(=O)c1ccccc1O`, the Potency entry in experiment [1], in [2], in experiment [4], in experiment [5], in [6] and in experiment [7] was “inactive” each time. Besides, the Potency entry in [9], in [10], in [11], in experiment [12], in [13] and in [14] was “inactive” throughout. Moreover, the result in experiment [3] and in experiment [8] was inactive.
As to `CCCCO`, the Potency entry in experiment [1], in [2], in experiment [4], in [5], in experiment [6] and in [7] was “inactive” throughout. Besides, the Potency entry in [9], in experiment [10], in experiment [11], in experiment [12], in [13] and in experiment [14] was “inactive” throughout. For the same molecule, the outcome in experiment [3] and in experiment [8] was inactive.
For the molecule `CCOC(C)OCC`, the Potency entry in experiment [1], in experiment [2], in experiment [4], in experiment [5], in experiment [6] and in experiment [7] was “inactive” throughout. Moreover, the Potency entry in [9], in [10], in experiment [11], in experiment [12], in experiment [13] and in [14] was “inactive” each time. Besides, the outcome in [3] and in experiment [8] was inactive.
Regarding `Nc1ncnc2c1ncn2[C@H]1CC[C@@H](CO)O1`, the Potency entry in experiment [1], in [15], in experiment [2], in [4], in experiment [5] and in experiment [6] was “inactive” in each case. Also, the Potency result in experiment [7], in experiment [9], in [10], in [11], in [12] and in [13] was “inactive” throughout. Besides, the Potency result in experiment [14] was “inactive”. The molecule was classed as inactive in experiment [3] and in experiment [8].
Take `CO`: the Potency result in experiment [1], in experiment [2], in experiment [4], in experiment [5], in experiment [6] and in [7] was “inactive” each time. Besides, the Potency result in experiment [9], in [10], in [11], in [12], in experiment [13] and in experiment [14] was “inactive” in each case. The call in [3] and in [8] was inactive.
Consider `OCC(O)CO`, for which the Potency result in experiment [1], in [2], in [4], in experiment [5], in experiment [6] and in experiment [7] was “inactive” in each case. Moreover, the Potency entry in experiment [9], in [10], in experiment [11], in [12], in experiment [13] and in experiment [14] was “inactive” each time. Moreover, the result in experiment [3] and in [8] was inactive.
As to `NCCN`, the Potency result in [1], in [2], in experiment [4], in experiment [5], in experiment [6] and in [7] was “inactive” each time. In addition, the Potency entry in experiment [9], in experiment [10], in experiment [11], in experiment [12], in [13] and in [14] was “inactive” each time. In addition, the call in experiment [3] and in experiment [8] was inactive.
With `CC[C@H]1OC(=O)[C@H](C)[C@@H](O[C@H]2C[C@@](C)(OC)[C@@H](O)[C@H](C)O2)[C@H](C)[C@@H](O[C@@H]2O[C@H](C)C[C@H](N(C)C)[C@H]2O)[C@](C)(O)C[C@@H](C)CN(C)[C@H](C)[C@@H](O)[C@]1(C)O`, the Potency entry in experiment [1], in [2], in experiment [4], in experiment [5], in experiment [6] and in [7] was “inactive” throughout. Also, the Potency result in [9], in experiment [10], in [11], in [12], in experiment [13] and in experiment [14] was “inactive” in each case. Also, the molecule was classed as inactive in [3] and in [8].
In the case of `Cc1ccc(S(=O)(=O)O)cc1C`, the Potency result in [1], in experiment [2], in [4], in [5], in experiment [6] and in [7] was “inactive” throughout. The Potency result in experiment [9], in [10], in experiment [11], in experiment [12], in [13] and in experiment [14] was “inactive” throughout. The result in [3] and in experiment [8] was inactive.
Consider `CCCCC`, for which the Potency result in experiment [1], in [2], in [4], in experiment [5], in [6] and in experiment [7] was “inactive” in each case. Further, the Potency result in [9], in experiment [10], in experiment [11], in [12], in experiment [13] and in experiment [14] was “inactive” throughout. Further, the call in experiment [3] and in [8] was inactive.
